Screening data from PubChem.
Only a selection was taken, and hits are over-represented in it overall.
TRb-SRC2 inh – qHTS for Inhibitors of the Interaction of Thyroid Hormone Receptor and Steroid Receptor Coregulator 2 | Thyroid hormone receptor beta (Homo sapiens), P10828 | TRbeta-SRC2 peptide binding, fluorescence polarization; receptor liganded with 1 µM T3 | Potency, µM (titrated, usually from 106 µM), for the others: top-dose activity change, negative = inhibition, usual class: inhibitors | 280,000 compounds, 0.065% hits; active = well fitted inhibition curve with a large enough effect; inconclusive = small, poorly fitted or top-dose-only effect, or effect the other way;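 also: plate controls were bound peptide for no effect and peptide without receptor for full effect; nearly all actives have a fitted effect of over 50% in size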
Target sequence (P10828 whole entry, looked up): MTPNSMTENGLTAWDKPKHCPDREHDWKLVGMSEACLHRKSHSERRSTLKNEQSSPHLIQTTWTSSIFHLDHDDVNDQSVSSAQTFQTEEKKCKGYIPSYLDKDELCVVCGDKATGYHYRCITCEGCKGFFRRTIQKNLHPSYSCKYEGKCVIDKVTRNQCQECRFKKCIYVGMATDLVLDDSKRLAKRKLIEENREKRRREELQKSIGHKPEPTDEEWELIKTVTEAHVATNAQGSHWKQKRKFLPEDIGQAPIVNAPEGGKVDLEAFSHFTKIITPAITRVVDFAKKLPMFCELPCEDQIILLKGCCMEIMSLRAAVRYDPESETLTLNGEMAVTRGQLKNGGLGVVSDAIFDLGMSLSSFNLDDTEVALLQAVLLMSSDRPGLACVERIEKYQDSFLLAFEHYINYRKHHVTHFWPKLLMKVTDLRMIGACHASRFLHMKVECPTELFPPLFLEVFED
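A fluorescence polarization screen tested compounds at multiple concentrations against complex formation between 0.6 uM TRb ligand-binding domain and 20 nM Texas Red SRC2 peptide, with 1 uM T3 present; readout after 5 hr.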
TR SRC2 fluor cs – Total Fluorescence Counterscreen for Inhibitors of the Interaction of Thyroid Hormone Receptor and Steroid Receptor Coregulator 2 | TRb/SRC2 Texas Red total fluorescence interference | Potency, µM (doses to about 106 µM), for inactives: at the top dose fluorescence change, negative = quenching | 280,000 compounds, 0.29% hits | AID 1479, 2009; active = well fitted curve in either direction with a large enough effect; inconclusive = small, poorly fitted or top-dose-only effect; also: % is scaled to controls: 0 for no effect and ±100 for the full control effect
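Human TRb ligand-binding domain at 0.6 uM with 20 nM Texas Red SRC2 peptide in Tris buffer containing 1 uM T3 and 5% DMSO, incubated with compound 5 h at ambient temperature. Total fluorescence (555/632 nm) calculated as parallel + 2 × perpendicular.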
ERG Ets-DNA blk – qHTS for Small Molecule Inhibitors of the ERG Ets/DNA interaction; fluorescence polarization, His-ERG Ets domain / labelled DNA; Potency, µM (doses to about 76.9 µM), for the others: at the highest dose FP activity, negative = inhibition, actives largely listed as inhibitors; 370,000 compounds, 0.028% hits; active = well fitted inhibition curve with a large enough effect in the polarisation, with a control signal flat; inconclusive = small, poorly fitted or top-dose-only effect, or effect the other way, or a change in a side signal; inactive = no such curve, though single readings can be large or run the other way; the % refers to the polarisation;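 also: polarization taken with two DNA probes labelled with fluorescein and Texas red; % of control where 0% means no effect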
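His-tagged ERG Ets domain (1 uM in the protein solution; 300mM KCl, 50mM Tris-HCl, 1mM EDTA, 1mM DTT, pH 7.5) received compound, then a probe mix of 5 nM fluorescein-DNA and 100nM Texas-615-DNA. Fluorescence polarization was read for both dyes.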
* = called active by the depositor; u = inconclusive; x = not tested or not shown; ! = not active in a repeat; [ ] = dose if it differs, or a comment. Potency is read from the fitted curve at half-maximal effect.

SMILES | TRb-SRC2 inh | TR SRC2 fluor cs | ERG Ets-DNA blk
CCCCC(CC)COC(=O)c1ccc(C(=O)OCC(CC)CCCC)c(C(=O)OCC(CC)CCCC)c1 (centres undefined) | 3% | -2% | x
Cc1c(COC(=O)C2C(/C=C(\Cl)C(F)(F)F)C2(C)C)cccc1-c1ccccc1 (centres undefined) | -5%[201 µM] | 0%[201 µM] | x
CCOc1ccc(-c2nc3cc(NC(=O)COc4cccc(C)c4)ccc3o2)cc1 | u | 14µM*[quencher] | 2%
Cc1cnc(C2=NC(C)(C(C)C)C(=O)N2)c(C(=O)O)c1 (centres undefined) | -11%[201 µM] | 0%[201 µM] | x
CCNc1nc(NC(C)C)nc(OC)n1 | 0%[201 µM] | -1%[201 µM] | x
CCOP(=O)(OCC)C(NC(=O)c1cccc2ccccc12)C(Cl)(Cl)Cl (centres undefined) | -17%[53 µM] | 32µM*[quencher] | 8%
CN(N=O)c1cc(O)ccc1O | u | 13µM*[quencher] | x
C/C(=N\Nc1ccccc1)c1c(O)n(Cc2ccccc2)c(=O)[nH]c1=O | -17%[53 µM] | 0.071µM*[quencher] | 7%
N#Cc1c[nH]cc1-c1cccc2c1OC(F)(F)O2 | 0%[201 µM] | -8%[201 µM] | x
Cc1onc(-c2ccccc2Cl)c1C(=O)NCc1ccc2c(c1)cc(C)n2C | -7% | 10% | 25µM*
CCOP(=O)(OCC)C(NC(=O)c1cccc(C)c1)C(Cl)(Cl)Cl (centres undefined) | 0% | -3% | 12%
O=C(CN1CCCC1)Nc1ccc(Cl)cc1C(=O)c1ccccc1 | -6% | -4% | 13µM*
O=C1NC(=O)N(c2ccc(Cl)cc2)C(=O)/C1=C\c1ccc(Sc2nc3ccccc3[nH]2)o1 | u | 45µM*[fluorescent] | 131%
O=C1NC(=O)C(=Cc2ccc(Sc3ccccc3)o2)C(=O)N1 | 0% | 0% | u
COP(=S)(OC)Oc1c(Cl)cc(C)cc1Cl | 11%[201 µM] | 2%[201 µM] | x
CC[C@]1(O)CC(O[C@@H]2CC(N(C)C)C(O)C(C)O2)c2c(cc3c(c2O)C(=O)c2c(O)ccc(O)c2C3=O)C1C(=O)OC (some centres undefined) | 15% | 40µM*[fluorescent] | x
Nc1ccc2ccccc2c1 | 3% | -2% | -5%
COC[C@H](C)N(C(=O)CCl)c1c(C)csc1C | 0%[201 µM] | -4%[201 µM] | x
C/C(=N\Nc1ccccc1)c1c(O)n(-c2ccccc2)c(=O)[nH]c1=O | -5% | -1% | 0%
Cc1cccc(OCC(=O)N2CCN(Cc3cccnc3)CC2)c1 | 0% | 2% | 5%
CCCN1CCCC2Cc3[nH]ncc3CC21 (centres undefined) | 1% | 35µM*![quencher] | x
C1=Cc2cccc3cccc1c23 | 2%[201 µM] | -1%[201 µM] | x
CCCCC/C=C\C/C=C\C/C=C\C/C=C\CCCC(=O)Nc1ccc(O)cc1C | -16% | 3.5µM*![quencher] | x
CCCCC(CC)COC(=O)CCCCC(=O)OCC(CC)CCCC (centres undefined) | 0%[201 µM] | -2%[201 µM] | 28µM*
C[n+]1c2ccccc2nc2ccc(NCCO)cc21 | x | x | 7.9µM*
SMILES | TRb-SRC2 inh | TR SRC2 fluor cs | ERG Ets-DNA blk
CCOP(=O)(OCC)OC(Cl)C(Cl)(Cl)Cl (centres undefined) | -4%[201 µM] | 3%[201 µM] | x
CCCN1CCC[C@@H]2Cc3cn[nH]c3C[C@H]21 | -2% | 2% | x
CCNc1nc(Cl)nc(NC(C)(C)C)n1 | -3%[201 µM] | 0%[201 µM] | x
C[n+]1c2cc(N)ccc2cc2ccc(N)cc21 | 12% | 0% | 35µM*
CCCCCCCCCCCCC1=C(OC(C)=O)C(=O)c2ccccc2C1=O | -9%[201 µM] | 0%[201 µM] | x
O=C(CSC1c2ccccc2-c2ccccc21)N/N=C/c1ccccc1C(=O)O | -13% | -1% | -5%
O=C(CCN1CCCCC1)Nc1ccc(Cl)cc1C(=O)c1ccccc1 | x | x | 8%
Cc1onc(-c2c(Cl)cccc2Cl)c1C(=O)Nc1ccc2c(C(F)(F)F)cc(=O)oc2c1 | -8% | -4% | 14%
OCCNc1c2c(nc3ccccc13)CCCC2 | 7% | 0% | -12%
CNC(=O)Oc1cc(C)c(SC)c(C)c1 | 3%[201 µM] | 2%[201 µM] | x
CCOP(=O)(OCC)C(NC(=O)c1ccccc1C)C(Cl)(Cl)Cl (centres undefined) | 0%[53 µM] | 3.2µM*[quencher] | 4%
[Cl][Sn]([c]1ccccc1)([c]1ccccc1)[c]1ccccc1 | 1%[201 µM] | 0%[201 µM] | x
O=C1NC(=O)N(c2ccccc2)C(=O)/C1=C/C=C/c1ccco1 | -2% | 10% | 53%
O=C(NC(=O)c1c(F)cccc1F)Nc1ccc(OC(F)(F)C(F)OC(F)(F)F)c(Cl)c1 (centres undefined) | 0%[201 µM] | 3%[201 µM] | x
COC(=O)N(C(=O)N1COC2(C(=O)OC)Cc3cc(Cl)ccc3C2=N1)c1ccc(OC(F)(F)F)cc1 (centres undefined) | 4%[201 µM] | -2%[201 µM] | x
CCCCC/C=C\C/C=C\C/C=C\C/C=C\CCCC(=O)Nc1ccc(O)cc1 | 0% | 1% | x
COc1cc(N2CCOCC2)ccc1C=C1C(=O)NC(=O)NC1=O | -21%[53 µM] | 32µM*[quencher] | 5%
O=C(O)COc1ccc(Cl)cc1 | 4%[201 µM] | -5%[201 µM] | x
COC[C@H]1OC(=O)c2coc3c2[C@@]1(C)C1=C(C3=O)[C@@H]2CCC(=O)[C@@]2(C)C[C@H]1OC(C)=O | 35µM* | 45µM*[fluorescent] | u
CO/N=C(/C(=O)OC)c1ccccc1COc1ccccc1C | -6%[201 µM] | -1%[201 µM] | x
CCNc1nc(Cl)nc(NC(C)(C)C#N)n1 | -1%[201 µM] | -1%[201 µM] | x
CN(C)c1ccc(/C=C/C=C2/C(=O)NC(=O)N(c3ccccc3)C2=O)cc1 | u | 3.2µM*[fluorescent] | 91%
COc1cc(N2CCOCC2)ccc1/C=C1\C(=O)NC(=O)N(Cc2cccs2)C1=O | 2% | 3% | 39%
CC1(C)CN=C(NN=C(/C=C/c2ccc(C(F)(F)F)cc2)/C=C/c2ccc(C(F)(F)F)cc2)NC1 | 2%[201 µM] | -1%[201 µM] | x
CC(C)OC(=O)C(O)(c1ccc(Br)cc1)c1ccc(Br)cc1 | 3%[201 µM] | 0%[201 µM] | x
SMILES | TRb-SRC2 inh | TR SRC2 fluor cs | ERG Ets-DNA blk
CCOP(=O)(OCC)C(NC(=O)Cc1ccccc1)C(Cl)(Cl)Cl (centres undefined) | 1% | -7% | -1%
CNc1ccc2nc3ccccc3[n+](C)c2c1 | x | x | 5µM*
O=C(Cc1cc(=O)[nH][nH]1)N/N=C/c1ccccc1Cl | -9% | 1413µM*[quencher] | -4%
ClC1=C(Cl)C2(Cl)C3C4OC4C(Cl)C3C1(Cl)C2(Cl)Cl (centres undefined) | 8%[201 µM] | -1%[201 µM] | x
O=CNC(N1CCN(C(NC=O)C(Cl)(Cl)Cl)CC1)C(Cl)(Cl)Cl (centres undefined) | 4%[201 µM] | 1%[201 µM] | x
C1CC[CH]([Sn]([CH]2CCCCC2)[CH]2CCCCC2)CC1 | 7%[201 µM] | 1%[201 µM] | x
CCCCCCCCCCCC#N | 5%[201 µM] | 2%[201 µM] | x
